The source of these data is publication PMC9911399, “Two distinct binding modes provide the RNA-binding protein RbFox with extraordinary sequence specificity”.

Residue numbers refer to the chain shown, from its start. Whole data set: some 16,000 sequences, median “ka relative to ugcaugu” near 0.0091, cut for the highest 2% near 0.032. This excerpt belongs to a sample that is enriched for the highest values.

The chains are these.
B1: UACCAUC (DNA:RNA)
RNA: GGGAGACCGGAAUUCAGAUUGUCCUACCAUCUUAAAUCCCGUCGUAGCCACCA
DNA 1: CAATCTGAATTCCGGTCTCCC
DNA 2: TGGTGGCTACGACGGGATT
B2: CAGGAGG (DNA:RNA)
RNA: B1 RNA with U25C, C27G, C28G, U30G, C31G
DNA 1: CAATCTGAATTCCGGTCTCCC
DNA 2: TGGTGGCTACGACGGGATT
B3: GGAUGGC (DNA:RNA)
RNA: B1 RNA with U25G, A26G, C27A, C28U, A29G, U30G
DNA 1: CAATCTGAATTCCGGTCTCCC
DNA 2: TGGTGGCTACGACGGGATT
B4: GCAUAGC (DNA:RNA)
RNA: B1 RNA with U25G, A26C, C27A, C28U, U30G
DNA 1: CAATCTGAATTCCGGTCTCCC
DNA 2: TGGTGGCTACGACGGGATT
B5: GUCAUGG (DNA:RNA)
RNA: B1 RNA with U25G, A26U, C28A, A29U, U30G, C31G
DNA 1: CAATCTGAATTCCGGTCTCCC
DNA 2: TGGTGGCTACGACGGGATT
B6: GUAUGGU (DNA:RNA)
RNA: GGGAGACCGGAAUUCAGAUUGUCCGUAUGGUUUAAAUCCCGUCGUAGCCACCA
DNA 1: CAATCTGAATTCCGGTCTCCC
DNA 2: TGGTGGCTACGACGGGATT
B7: GCAUGGU (DNA:RNA)
RNA: B6 RNA with U26C
DNA 1: CAATCTGAATTCCGGTCTCCC
DNA 2: TGGTGGCTACGACGGGATT
B8: GGCAUGG (DNA:RNA)
RNA: B6 RNA with U26G, A27C, U28A, G29U, U31G
DNA 1: CAATCTGAATTCCGGTCTCCC
DNA 2: TGGTGGCTACGACGGGATT
B9: GCAUGGC (DNA:RNA)
RNA: B6 RNA with U26C, U31C
DNA 1: CAATCTGAATTCCGGTCTCCC
DNA 2: TGGTGGCTACGACGGGATT
B10: GCAUCGU (DNA:RNA)
RNA: B6 RNA with U26C, G29C
DNA 1: CAATCTGAATTCCGGTCTCCC
DNA 2: TGGTGGCTACGACGGGATT
B11: GCAUGGG (DNA:RNA)
RNA: B6 RNA with U26C, U31G
DNA 1: CAATCTGAATTCCGGTCTCCC
DNA 2: TGGTGGCTACGACGGGATT
B12: GUAUGGG (DNA:RNA)
RNA: B6 RNA with U31G
DNA 1: CAATCTGAATTCCGGTCTCCC
DNA 2: TGGTGGCTACGACGGGATT
B13: GGAUGGG (DNA:RNA)
RNA: B6 RNA with U26G, U31G
DNA 1: CAATCTGAATTCCGGTCTCCC
DNA 2: TGGTGGCTACGACGGGATT
B14: GGAAUGG (DNA:RNA)
RNA: B6 RNA with U26G, U28A, G29U, U31G
DNA 1: CAATCTGAATTCCGGTCTCCC
DNA 2: TGGTGGCTACGACGGGATT

In the assay the target is T1, RBFOX1 RRM (Homo sapiens, UniProt Q9NWB1 109-208).
T1 sequence: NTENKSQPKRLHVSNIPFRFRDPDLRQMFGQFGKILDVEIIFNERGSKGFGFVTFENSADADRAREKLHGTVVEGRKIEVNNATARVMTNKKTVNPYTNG
The experiment in a line: EMSA; HiTS-Eq, 1 nM pool, 10 min; buffer printed only for the single-RNA assays: 10 mM Tris pH 7.5, 150 mM NaCl, 3.4 mM EDTA, 0.001% NP-40, 30 C. The following applies: tags: His6 N-terminal (pET28a); label: 5' 32P. The method, boiled down:
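Relative association constants, normalised to the cognate motif, were derived by comparing read counts of each RNA species with those of the control reaction. The RNA sequenced was the free fraction, separated by 8% native PAGE after a 10 min equilibration in 50 µL of 1 nM 5′-radiolabelled RNA (7 randomized nucleotides) with increasing concentrations of purified wild-type or mutant RbFox RRM.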
In general terms: In EMSA bound probe runs differently from free probe, usually more slowly.
For the molecule B1, the binding signal was 0.000341 KA relative to UGCAUGU.

Regarding B2, the binding signal is 0.00882 KA relative to UGCAUGU.

For B3, the binding signal was 0.0116 KA relative to UGCAUGU.

Regarding B4, the binding signal was 0.0095 KA relative to UGCAUGU.

For B5, the binding signal was 0.0107 KA relative to UGCAUGU.

With B6, the binding signal was 0.0104 KA relative to UGCAUGU.

For B7, the binding signal was 0.558 KA relative to UGCAUGU.

As for B8, the binding signal was 0.104 KA relative to UGCAUGU.

For B9, the binding signal is 0.43 KA relative to UGCAUGU.

On to B10, for which the binding signal is 0.0157 KA relative to UGCAUGU.

As for B11, the binding signal is 0.0735 KA relative to UGCAUGU.

For the molecule B12, the binding signal was 0.00944 KA relative to UGCAUGU.

Turning to B13, the binding signal is 0.0169 KA relative to UGCAUGU.

B14: the binding signal was 0.0293 KA relative to UGCAUGU.
